# Among all 310,000 compounds or so, about 2,200 (0.71%) showed an effect of 50% or more. Effects have a minus sign here. The sample as a whole holds a higher share of strong results than the screen did.
# Molecular target: human ether-à-go-go-related gene (hERG) potassium channel (human, UniProt Q12809)
# Test: primary screen, population patch clamp on CHO cells stably expressing hERG; higher = less effect of the substance
# human ether-à-go-go-related gene (hERG) potassium channel, sequence (Q12809 whole entry, looked up): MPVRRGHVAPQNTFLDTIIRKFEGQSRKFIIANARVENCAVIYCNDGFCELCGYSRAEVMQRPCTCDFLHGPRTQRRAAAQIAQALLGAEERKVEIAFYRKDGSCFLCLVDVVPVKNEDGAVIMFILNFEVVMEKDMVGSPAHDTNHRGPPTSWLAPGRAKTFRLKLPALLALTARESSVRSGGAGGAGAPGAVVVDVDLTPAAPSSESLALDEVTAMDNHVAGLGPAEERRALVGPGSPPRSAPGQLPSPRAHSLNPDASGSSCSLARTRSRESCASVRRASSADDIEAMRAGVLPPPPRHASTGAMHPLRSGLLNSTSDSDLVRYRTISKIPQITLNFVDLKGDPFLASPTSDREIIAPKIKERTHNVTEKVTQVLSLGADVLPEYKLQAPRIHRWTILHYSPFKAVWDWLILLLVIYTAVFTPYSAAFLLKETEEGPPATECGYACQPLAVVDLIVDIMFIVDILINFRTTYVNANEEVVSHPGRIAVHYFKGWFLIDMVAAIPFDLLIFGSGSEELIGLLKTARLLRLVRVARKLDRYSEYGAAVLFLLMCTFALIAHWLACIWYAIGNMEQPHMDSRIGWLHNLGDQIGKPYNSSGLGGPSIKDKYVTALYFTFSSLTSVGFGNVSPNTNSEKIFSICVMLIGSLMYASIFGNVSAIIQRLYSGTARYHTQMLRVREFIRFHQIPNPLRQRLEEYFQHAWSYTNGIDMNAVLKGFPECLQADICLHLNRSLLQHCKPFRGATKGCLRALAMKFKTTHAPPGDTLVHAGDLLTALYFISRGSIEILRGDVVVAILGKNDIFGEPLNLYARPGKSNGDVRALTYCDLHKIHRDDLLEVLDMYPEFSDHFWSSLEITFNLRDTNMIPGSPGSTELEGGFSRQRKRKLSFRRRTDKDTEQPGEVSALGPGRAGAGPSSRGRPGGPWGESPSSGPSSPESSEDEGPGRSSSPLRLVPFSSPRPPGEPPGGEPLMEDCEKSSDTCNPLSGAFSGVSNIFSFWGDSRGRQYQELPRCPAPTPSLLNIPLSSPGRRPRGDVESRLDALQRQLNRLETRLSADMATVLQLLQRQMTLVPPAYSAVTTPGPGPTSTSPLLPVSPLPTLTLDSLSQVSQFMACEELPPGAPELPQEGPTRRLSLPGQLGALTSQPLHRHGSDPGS
row,Structure (SMILES),"hERG current change (%, negative = inhibition) at 1uM"
1,O=C(Cc1ccccc1)Nc1ccc(SC(F)F)cc1,2.98%
2,COc1ccccc1N1CCN(Cc2ccc(SC)cc2)CC1.O=C(O)C(=O)O,-53.8%
3,CC(=O)/C(=C\N(C)C)Sc1ccc(C)cc1,27.2%
4,Cc1ccc(-c2nc(Nc3cccc(C)c3)sc2CC(=O)O)cc1,9.35%
5,O=C(Nc1cc(Br)ccc1O)C1CC(c2ccccc2Cl)=NO1 (stereo not drawn),18.5%
6,COc1ccc(OC)c(NC(=O)CSc2nnc(CNC(=O)COc3ccc(Cl)cc3)o2)c1,2.4%
7,CCn1c2ccccc2c2cc(CNCc3ccc(OC)cc3OC)ccc21.O=C(O)C(=O)O,-47.5%
8,CCc1cc(=O)oc2cc(C)cc(OC(C)C(=O)NCCCn3ccnc3)c12 (stereo not drawn),2.72%
9,COCCCNC(=S)N1CCN(c2ccc([N+](=O)[O-])cc2)CC1,-64.8%
10,CCOC(=O)c1c(CSc2ccccc2)n(C)c2cc(Br)c(O)c(CN(C)C)c12,-3.17%
11,COc1ccc(C(=O)NC2CC2)cc1OC1CCN(C/C=C/c2ccccc2)CC1,-84.3%
12,C=C(C)C1CC=C(C)/C(=N/NC(=O)CCC(=O)Nc2ccccc2Cl)C1 (stereo not drawn),6.51%
13,Cc1ccccc1N1CCN(CC(=O)Nc2ccccc2C(=O)NC2CC2)CC1,-35.4%
14,Cc1cccc(NC(=O)/C(=C\c2cccs2)NC(=O)c2ccccc2)c1,-65.1%
15,COc1ccc(C)cc1NC(=O)C(OC(=O)CNC(=O)c1ccc(Br)cc1)c1ccccc1 (stereo not drawn),11.1%
16,COc1ccccc1-n1cnc(N)c1C(C)=O,6.83%
17,Cc1noc(N)c1C(=O)Nc1ccc(C(C)(C)C)cc1,-5.42%
18,O=S(=O)(Nc1ccc(-c2ccc3nncn3n2)cc1)c1cccc(F)c1,14.1%
19,CCOC(=O)C1(CCOc2ccccc2)CCN(Cc2ccc(OC)cc2)CC1,-77.4%
20,Cc1nc2ccccc2c(=O)n1NC(=O)/C=C/c1ccccc1Cl,-51.1%
21,Cc1ccccc1-n1nnnc1SCC(=O)NCC1(N2CCOCC2)CCCCC1,6.3%
22,Cn1c(SCC(=O)NC2CC2)nnc1-c1ccccc1,6.86%
23,COc1ccc(CNn2c(-c3cccc(C)c3)nc3ccccc3c2=O)cc1OC,-54.8%
24,Cc1cc(=S)[nH]c2c(C)cccc12,15.9%
25,COc1ccc(C(=O)N2CCC(C(=O)Nc3ccc4c(c3)OCO4)CC2)cc1,-59%
26,CN(C(=O)c1ccc(OC2CCN(S(=O)(=O)N(C)C)CC2)cc1)C1CCCCC1,-1.59%
27,COC(=O)C1=C(CSCc2ccco2)NC(=O)NC1c1cc(C)ccc1C (stereo not drawn),-8.26%

row,Structure (SMILES),"hERG current change (%, negative = inhibition) at 1uM"
1,CCN1C(=C(C#N)C#N)C=Cc2ccccc21,15.9%
2,O=C(Nc1ccc(NC(=O)c2cccs2)cc1)c1cccnc1,13.4%
3,CCOc1ccc(N(CC(=O)N/N=C/c2cccnc2)S(C)(=O)=O)cc1,12.9%
4,CCN1CCN(C(=O)COc2ccc(S(=O)(=O)Nc3ccc(Cl)cc3)cc2)CC1,12.1%
5,Cn1ccnc1SCC(=O)Nc1cc(C(F)(F)F)ccc1N1CCOCC1,-0.591%
6,CC(C)CNC1=CC(=O)CC(c2ccco2)C1 (stereo not drawn),14.5%
7,Cc1ccc(NCc2nnc(SCCN3CCCCC3)n2CC2CCCO2)cc1Cl (stereo not drawn),-59.1%
8,CCOc1cccc(-c2nn3c(-c4cc(C)[nH]n4)nnc3s2)c1,-8.21%
9,O=C(NCC1(N2CCCCC2)CCCCC1)c1cccc(NS(=O)(=O)c2ccccc2)c1,-34%
10,Cc1ccc2[nH]c(=O)c(CN(CCCN(C)C)C(=O)Nc3ccc(Cl)cc3)cc2c1,-62.7%
11,CCOC(=O)C1CCN(C(=O)C2CCN(c3nc4ccc(OC)cc4s3)CC2)CC1,-53.4%
12,CN(C)CCCn1c(SCC(=O)Nc2nc(-c3cccc(Br)c3)cs2)nc2ccccc2c1=O,-3.37%
13,Cc1ccc(CNS(=O)(=O)/C=C/c2ccc3c(c2)OCO3)cc1,-0.964%
14,Cc1ccc(Cn2c(SC3CCOC3=O)nc3ccccc3c2=O)cc1 (stereo not drawn),-6.65%
15,CS(=O)(=O)Nc1ccc(C(=O)N2CCN(c3ccccc3F)CC2)cc1,-69.2%
16,COC(=O)CCNC(=O)Cc1c(C)n(C(=O)c2ccc(Cl)cc2)c2ccc(OC)cc12,8.1%
17,CCN1C2=NCCCN2c2ccccc21.Cl,2.9%
18,COc1ccc2oc(=O)cc(CN3CCOCC3)c2c1,10.4%
19,Cc1cc(C)c2c(CN3CCN(Cc4ccc5c(c4)OCO5)CC3)cc(=O)oc2c1C,2.67%
20,CCCCn1c(O)c(C(CC)=Nc2ccc(OC)cc2OC)c(=O)[nH]c1=O,4.73%
21,Cc1ccc(NCc2nnc(SCC(=O)NCc3ccco3)n2CC2CCCO2)cc1Cl (stereo not drawn),-5.15%
22,COc1cc2c(cc1OC)C(c1ccc([N+](=O)[O-])cc1)N(C(C)=O)CC2 (stereo not drawn),5.11%
23,COC(=O)c1sccc1-n1cccc1C(=O)C(=O)N1CCCC1,6.84%
24,CN(C)C1=NC[C@H](Cc2ccccc2)N1CCCCc1ccccc1,-42.2%
25,Cn1c(SCC(=O)Nc2ccc(F)cc2)nnc1-c1cccnc1,-2.78%
26,COC(=O)c1ccc(NC(=O)CCN2CCN(CCC(=O)Nc3ccc(C(=O)OC)cc3)CC2)cc1,1.76%
27,CS(=O)(=O)c1ccccc1C(=O)N(CCc1ccccc1)Cc1ccccc1,9.2%
